What was measured:
[1] = test system: Human papillomavirus type 1a protein E7 (residues 44-93); experiment: HPV1a E7 fragment binders on microarrays, primary screen, biochemical, small-molecule microarray, residues 44-93, 635 nm fluorescence (AID 1108); conditions: small-molecule microarray binding, fluorescence 635 nm; higher = more signal;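 also: E7 fragment applied at 1 µg/mL in TBST for 1 h at 4 C; score combines spot fluorescence with its signal to noise ratio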
[2] = modulators of HCV replicon luciferase signal, primary screen, HCV replication inhibitor project, Huh7 cells, luciferase reporter (AID 1109); conditions: 48 h, higher = more signal;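 also: huh7 hepatoma cells harbouring a luciferase neomycin HCV replicon reporter; luciferase luminescence as measure of HCV replicon replication; test concentration not given here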
[3] = target: Left-right determination factor 2 (Homo sapiens) (UniProt O00292); experiment: LEFTY2 binders on small-molecule microarrays, primary screen, biochemical, small-molecule microarray, 635 nm fluorescence scan (AID 1110); conditions: LEFTY2 binding, higher = more signal
Sequence of Left-right determination factor 2 (Homo sapiens) (O00292 whole entry, looked up): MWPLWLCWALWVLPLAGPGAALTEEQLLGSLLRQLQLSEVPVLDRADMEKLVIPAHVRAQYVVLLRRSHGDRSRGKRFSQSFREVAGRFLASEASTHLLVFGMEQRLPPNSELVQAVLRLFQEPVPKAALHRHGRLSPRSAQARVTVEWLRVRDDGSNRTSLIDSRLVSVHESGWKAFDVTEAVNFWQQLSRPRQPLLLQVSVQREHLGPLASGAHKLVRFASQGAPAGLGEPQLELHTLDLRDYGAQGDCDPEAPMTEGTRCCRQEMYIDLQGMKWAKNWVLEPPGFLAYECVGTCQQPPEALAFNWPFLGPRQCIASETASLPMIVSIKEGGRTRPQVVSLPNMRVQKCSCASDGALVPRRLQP

[4] = target: Calmodulin-1 (Homo sapiens) (UniProt P0DP23); experiment: CALM1 binders on microarrays, EGTA buffer, profiling panel, biochemical, small-molecule microarray, Cy5-labelled CALM1 (AID 1111); conditions: Cy5-CALM1 binding fluorescence, higher = more signal;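 also: labelled calmodulin applied in Tris saline Tween buffer holding calcium plus EGTA and DTT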
[5] = target: Calmodulin-1 (Homo sapiens) (UniProt P0DP23); experiment: calcium-bound CALM1 binders on microarrays, profiling panel, artefact control for SMM control-protein annotation, biochemical, small-molecule microarray, Cy5-labelled CALM1, plus calcium (AID 1112); conditions: Cy5-CALM1 binding fluorescence, higher = more signal;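 also: score merges spot fluorescence with signal to noise from triplicate slides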
[6] = small-molecule microarray binders of probe aWnt5a, primary screen, biochemical, biotinylated probe, 635/667 nm fluorescence (AID 1113); conditions: higher = more signal;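 also: score merges 667 nm fluorescence intensity with signal-to-noise per printed feature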
[7] = small-molecule microarray binders of probe aShh, primary screen, biochemical, biotinylated probe, 635/667 nm fluorescence (AID 1114); conditions: higher = more signal;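 also: probe is biotin-labelled aShh protein from a stem cell growth factor screen; measures binding of labelled protein to compounds printed on the slide; score merges feature fluorescence at 667 nm with signal-to-noise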
[8] = small-molecule microarray binders of probe aNog, primary screen, biochemical, biotinylated probe, 635/667 nm fluorescence (AID 1115); conditions: higher = more signal;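 also: probe is biotinylated aNog protein used at 0.15 µg/mL for 1 h at 4 C; z-score combines 667 nm fluorescence of each spot with its signal to noise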
[9] = target: Torsin-1A-interacting protein 1 (Homo sapiens) (UniProt Q5JTV8); experiment: LAP1 binders from COS7 cell lysate, primary screen, small-molecule microarray, 635/667 nm fluorescence (AID 1116); conditions: COS7-hLAP1 lysate binding, 635 nm fluorescence, higher = more signal
Sequence of Torsin-1A-interacting protein 1 (Homo sapiens) (Q5JTV8 whole entry, looked up): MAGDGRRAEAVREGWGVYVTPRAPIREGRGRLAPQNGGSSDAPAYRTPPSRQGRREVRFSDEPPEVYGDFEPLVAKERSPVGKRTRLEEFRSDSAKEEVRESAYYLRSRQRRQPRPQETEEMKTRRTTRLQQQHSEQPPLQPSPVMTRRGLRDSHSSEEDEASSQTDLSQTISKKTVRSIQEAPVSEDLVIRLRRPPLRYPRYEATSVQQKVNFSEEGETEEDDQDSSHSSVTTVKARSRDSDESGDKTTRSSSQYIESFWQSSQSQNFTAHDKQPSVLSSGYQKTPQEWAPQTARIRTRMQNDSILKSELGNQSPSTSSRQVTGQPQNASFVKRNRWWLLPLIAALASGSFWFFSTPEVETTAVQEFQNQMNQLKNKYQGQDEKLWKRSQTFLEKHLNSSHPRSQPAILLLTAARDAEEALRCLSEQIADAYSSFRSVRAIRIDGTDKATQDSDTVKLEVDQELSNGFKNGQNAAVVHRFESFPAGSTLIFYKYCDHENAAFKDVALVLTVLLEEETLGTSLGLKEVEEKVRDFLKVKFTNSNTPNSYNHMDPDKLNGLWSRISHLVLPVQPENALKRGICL

[10] = target: Alpha-bungarotoxin (Bungarus multicinctus) (UniProt P60615); experiment: alpha-bungarotoxin binders on microarray, profiling panel, artefact control for SMM control protein annotation, biochemical, small-molecule microarray, Alexa647 label, 635/667 nm fluorescence (AID 1117); conditions: alpha-BTX-A647 binding fluorescence, higher = more signal
Sequence of Alpha-bungarotoxin (Bungarus multicinctus) (P60615 whole entry, looked up): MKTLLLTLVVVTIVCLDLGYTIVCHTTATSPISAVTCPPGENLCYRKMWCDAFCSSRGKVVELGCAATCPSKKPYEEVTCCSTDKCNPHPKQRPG

Structure (SMILES)	composite z-score [1]	z-score [2]	composite z-score [3]	composite z-score [4]	composite z-score [5]	composite z-score [6]	composite z-score [7]	composite z-score [8]	composite z-score [9]	composite z-score [10]
COc1ccc(C(=O)Nc2ccc(CN3C(=O)[C@]4(O[C@H](CCO)[C@@H]([Si](C)(C)c5ccc(OC)cc5)[C@@H]4C)c4ccccc43)cc2)cc1	1	-5.09	0.202	0.564	-0.314	0.026	0.014	-0.226	0.432	0.509
CC(C)C(O)C1C=CC2C(=O)NC(=O)C2N1Nc1ccc(Cl)cc1Cl (stereo not given)	-0.898	-0.88	-0.226	1.5	1.23	-0.0944	-0.296	0.0266	1.91	0.712
Cc1ccccc1C(O)C1C=CC2C(=O)N(c3ccccc3)C(=O)C2N1Nc1ccc(C(C)C)cc1 (stereo not given)	0.944	1.11	0.262	1.22	0.618	-0.0721	0.14	0.209	0.0331	1.16
COCCOC(=O)N1C(=O)[C@@]2(c3cc(C#CCC(C(=O)OC)C(=O)OC)ccc31)[C@H](c1ccccc1OCCO)N1[C@H](c3ccccc3)[C@H](c3ccccc3)OC(=O)[C@H]1[C@@H]2C(=O)NC[C@H](O)c1ccccc1	0.948	-2.28	1.44	0.832	0.277	0.0718	0.275	0.237	0.876	0.926
CC1CC/C=C\[C@H]2OC34C=CCN(C(C)(C)C)C(=O)[C@H]3N(CCO)C(=O)[C@@H]4C2C(=O)O1 (stereo not given in full)	-0.432	-0.106	-1.66	-1.34	-0.746	-0.224	-0.372	0.489	-1.25	-0.153
COC(=O)[C@@]1(Cc2ccc(OC)cc2)[C@H]2c3cc(C(=O)N(C)C)n(CCc4ccccn4)c3C[C@H]2CN1C(=O)c1ccccc1	0.263	-0.845	-0.288	0.993	0.93	0.675	1.31	0.854	1.01	0.248
NCCCCCNC(=O)[C@@H]1C[C@@H]2C(=O)N[C@@H](Cc3ccccc3)C(=O)N2[C@@H]1c1ccc(O)cc1	1.37	-0.471	0.406	1.18	1.16	-0.0425	-0.138	-0.144	0.672	0.924
CCCCCN1CC=CC23O[C@@H]4C=CCCOC(=O)C4[C@H]2C(=O)N(CCCCCO)[C@@H]3C1=O (stereo not given in full)	-0.168	-0.605	-0.368	-0.339	-0.578	-0.096	-0.243	-0.178	0.884	-0.99
O=C1C[C@@](C(=O)NCC(F)(F)F)(c2ccc([N+](=O)[O-])cc2)[C@@H](c2ccc(CO)cc2I)N1C1CCCCC1	1.47	-2.54	0.386	0.511	0.074	-0.0758	-0.181	0.437	1.62	0.0759
O=C1O[C@H](c2ccccc2)[C@H](c2ccccc2)N2[C@H]1[C@@H](C(=O)N1CCCCCCC1)[C@]1(C(=O)Nc3ccc(C#CC4=CCCCC4)cc31)[C@H]2c1ccc(OCCO)cc1	1.54	-2.06	1.63	2.6	1.28	1.32	3.1	2.93	3.47	3.42
C=C(COC)/C(=C/C[C@@H](OC(C)=O)c1ccc(OCCO)cc1)c1cnc2ccccc2c1	0.487	-1.19	0.989	0.263	-0.731	-0.0761	0.0557	-0.1	0.174	1.63
CCCC[C@@H]1C[C@H]1[C@@H](NC(=O)C(C)(C)C)c1ccc(C(F)(F)F)cc1	0.946	-1.71	-1.61	1.18	1.3	-0.203	0.102	1.52	0.473	-0.0729
COc1ccc(CCNC(=O)[C@@]2(C)c3ccccc3C(=O)N(C(C)C)[C@H]2c2ccc(CO)cc2)cc1	0.0331	-1.3	0.364	-0.118	-0.229	-0.131	-0.0886	-0.282	0.33	0.672
CN1C(=O)C2C=CC(C(O)c3ccco3)N(Nc3ccccc3)C2C1=O (stereo not given)	0.282	0.0751	0.232	-0.276	-0.833	-0.0192	0.199	-0.165	0.272	0.35
CCC(CC)C(O)C1C=CC2C(=O)NC(=O)C2N1Nc1ccc(Cl)cc1Cl (stereo not given)	0.672	-0.759	-0.46	1.93	1.15	-0.12	0.234	-0.452	0.247	1.05
C=CCC(OC(C)=O)[C@@H]1[C@@H](N(Cc2cccc3ccccc23)C(=O)c2ccc(-c3ccccc3)cc2)c2cc(OCCCO)ccc2N1C(=O)c1ccc2ccccc2c1 (stereo not given in full)	0.564	0.098	-0.164	0.268	0.544	-0.0196	-0.0709	0.223	0.923	-0.0516

Structure (SMILES)	composite z-score [1]	z-score [2]	composite z-score [3]	composite z-score [4]	composite z-score [5]	composite z-score [6]	composite z-score [7]	composite z-score [8]	composite z-score [9]	composite z-score [10]
COC(=O)[C@@]1(Cc2ccc(F)cc2)[C@H]2c3cc(C(=O)N(C)C)n(Cc4ccccc4)c3C[C@H]2CN1C(=O)c1ccccc1	1.35	0.185	-0.496	1.11	0.363	-0.0977	1.17	1.59	-0.3	2.56
COc1ccc([Si](C)(C)[C@H]2[C@H](CCO)O[C@@]3(C(=O)N(Cc4ccc(N(C=O)c5ccccc5)cc4)c4ccccc43)[C@@H]2C)cc1	-0.2	-4.65	-0.677	0.625	1.01	-0.124	-0.0553	-0.14	0.34	0.158
COC(=O)c1c(CC[C@@H](CO)NC(=O)NCCn2cc(C3(O)CCCC3)nn2)oc(C(C)=O)c1C(=O)OC	-0.0133	-0.674	-0.0138	-0.19	-0.732	-0.169	-0.195	-0.158	0.331	0.139
NC(=O)NCC#Cc1ccc2c(c1)[C@]1(C(=O)N2)[C@H](c2ccc(O)cc2)N2[C@H](c3ccccc3)[C@H](c3ccccc3)OC(=O)[C@H]2[C@@H]1C(=O)O	-0.0303	-0.708	-1.09	0.342	0.521	-0.185	-0.42	-0.0683	-0.354	-0.27
C=CCN1C(=O)[C@@]2(Cc3ccccc31)N=C(c1ccc(OCCCO)cc1)O[C@H]2c1ccccc1	0.896	-2.11	0.308	0.355	-0.231	0.0458	0.308	0.89	0.895	0.306
COC(=O)[C@@]1(Cc2ccc(F)cc2)[C@H]2c3cc(C(=O)N4CCCC4)n(CCCNc4ncc(C(F)(F)F)cc4Cl)c3C[C@H]2CN1C(=O)c1ccccc1	1.39	-1.48	-0.386	1.59	0.868	-0.0107	0.831	1.37	0.679	0.493
COC(=O)[C@@]1(CCS(=O)(=O)c2ccccc2)N=C(c2ccc(OCCCO)cc2)O[C@H]1c1ccccc1CN=[N+]=[N-]	0.797	-2.38	-0.343	1.72	0.373	-0.0539	0.0469	0.647	1.13	0.829
CC(C)CNC(=O)[C@@]1(Cc2ccccc2I)c2ccccc2C(=O)N(C2CCCCC2)[C@H]1c1ccc(CO)cc1	0.63	-1.62	-0.294	0.424	0.349	0.0477	0.199	-0.237	0.961	3
C=CC[C@]1(C(=O)NCCCOC)N=C(c2ccc(OCCCO)cc2)O[C@H]1c1ccccc1CN=[N+]=[N-]	0.091	-2.09	0.593	2.12	0.988	0.0509	0.228	1.53	1.95	1.14
NC(=O)NCC#Cc1ccc2c(c1)[C@]1(C(=O)N2)[C@H](c2ccccc2OCCO)N2[C@H](c3ccccc3)[C@H](c3ccccc3)OC(=O)[C@H]2[C@@H]1C(=O)Nc1nc2ccccc2s1	1.36	-0.809	0.0464	0.873	0.745	-0.0944	-0.266	0.448	0.286	1.29
O=C1N[C@@H](Cc2ccccc2)C(=O)N2[C@@H]1C[C@@H](C(=O)O)[C@H]2c1cccc(OCCO)c1	1.3	2.89	0.941	-0.657	0.465	-0.176	-0.243	-0.199	0.49	1.14
COc1cc2c(cc1OC)CN(C(=O)[C@H]1[C@@H]3C(=O)O[C@@H](c4ccccc4)[C@@H](c4ccccc4)N3[C@@H](c3ccc(O)cc3)[C@]13C(=O)Nc1ccc(C#CCCO)cc13)CC2	1.4	-0.838	-0.0265	0.382	0.0412	-0.0403	-0.0553	-0.472	0.469	1.04
CCOC(=O)C1=CC[C@@H](c2ccccc2)N(S(=O)(=O)c2ccc(C)cc2)[C@H]1c1ccccc1C	1.18	-1.6	0.104	0.232	0.296	-0.0512	0.294	-0.0496	0.336	-0.0244
O[C@@H](Cc1ccccc1)[C@H]1C2C=CCCC=C2CN1Cc1cccc(Cl)c1 (stereo not given in full)	1.1	-1.42	0.702	0.0101	-0.2	-0.0721	-0.138	0.277	0.761	1.36
C=C[C@H](CO[Si](CC)(CC)CC)N(Cc1ccc(OC(C)=O)c(OC)c1)S(=O)(=O)c1ccc(Br)cc1	1.15	-3.27	0.537	1.41	0.67	0.101	-0.057	0.0481	1.12	1.23
NC(=O)N1C(=O)C2C(C1=O)C1C=C(c3ccc(CO)cc3)C2C(c2cccs2)N1Cc1cccc(OC(F)(F)F)c1 (stereo not given)	0.142	-0.657	-0.647	1.51	1.16	0.0573	0.275	0.596	1.13	0.611
